For one sequence, binding signal results are on record in publication PMC7862700, “An all-to-all approach to the identification of sequence-specific readers for epigenetic DNA modifications on cytosine”.

Experiment in all cases: DAPPL (digital affinity profiling via proximity ligation, sequencing); 10 mM Tris-HCl pH 7.5, 50 mM NaCl, 1 mM DTT, 4% glycerol, room temperature, 30 min; GST-TFs on glutathione beads, 16-mer random dsDNA library, 0.1% formaldehyde crosslink after washing; high values mean tight binding
Test [1] concerns the target T1, FEV (Homo sapiens, UniProt Q99581 1-238).
T1 sequence: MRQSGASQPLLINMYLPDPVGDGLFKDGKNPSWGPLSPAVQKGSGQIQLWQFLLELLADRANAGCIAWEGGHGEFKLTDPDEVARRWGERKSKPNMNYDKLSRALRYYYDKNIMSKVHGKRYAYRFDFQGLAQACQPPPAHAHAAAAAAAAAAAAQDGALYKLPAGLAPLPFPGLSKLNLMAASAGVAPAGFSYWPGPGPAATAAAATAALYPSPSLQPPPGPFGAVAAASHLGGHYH
To be noted: protein: recombinant; tags: N-terminal GST; dsDNA, one strand shown. In short, it runs like this:
(§1)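 Beads coated with glutathione captured GST-fused human transcription factors that had been expressed in yeast, and the factors were then given DNA barcodes and pooled with a tag-only sample. The pools were incubated with 200 nmole of a random double-stranded 16-mer DNA library in Tris/NaCl/DTT/glycerol buffer for 30 min at room temperature, washed, crosslinked with 0.1% formaldehyde and proximity-ligated with BsaI/T4 ligase at 37 °C for 1 h. PCR amplification and Illumina NextSeq500 sequencing came last. Binding signal is each hexamer's read frequency for a factor divided by its frequency for the tag-only sample.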

Test [2] addresses ETV5 (Homo sapiens, UniProt P41161 1-510). To be noted: protein: recombinant; tags: N-terminal GST; dsDNA, one strand shown. In outline:
as §1

The target in test [3] is HSF1 (Homo sapiens, UniProt Q00613 1-529). To be noted: protein: recombinant; tags: N-terminal GST; chain copies: 3; dsDNA, one strand shown. In outline:
as §1

The target in test [4] is T2, SPIC (Homo sapiens, UniProt Q8N5J4 1-248).
T2 sequence: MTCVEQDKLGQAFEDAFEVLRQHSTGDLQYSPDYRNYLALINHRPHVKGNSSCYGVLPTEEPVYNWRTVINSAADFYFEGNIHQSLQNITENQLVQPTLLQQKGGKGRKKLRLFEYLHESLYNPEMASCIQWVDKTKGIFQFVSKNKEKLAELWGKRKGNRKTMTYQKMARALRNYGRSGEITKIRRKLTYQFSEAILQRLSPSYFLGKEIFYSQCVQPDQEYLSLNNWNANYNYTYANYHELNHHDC
To be noted: protein: recombinant; tags: N-terminal GST; dsDNA, one strand shown. In short, it runs like this:
as §1

Test [5] addresses ELF4 (Homo sapiens, UniProt Q99607 1-663). Conditions: protein: recombinant; tags: N-terminal GST; dsDNA, one strand shown. In outline: as §1
Test [6] concerns the target T3, ELK4 (Homo sapiens, UniProt P28324-2 1-405).
T3 sequence: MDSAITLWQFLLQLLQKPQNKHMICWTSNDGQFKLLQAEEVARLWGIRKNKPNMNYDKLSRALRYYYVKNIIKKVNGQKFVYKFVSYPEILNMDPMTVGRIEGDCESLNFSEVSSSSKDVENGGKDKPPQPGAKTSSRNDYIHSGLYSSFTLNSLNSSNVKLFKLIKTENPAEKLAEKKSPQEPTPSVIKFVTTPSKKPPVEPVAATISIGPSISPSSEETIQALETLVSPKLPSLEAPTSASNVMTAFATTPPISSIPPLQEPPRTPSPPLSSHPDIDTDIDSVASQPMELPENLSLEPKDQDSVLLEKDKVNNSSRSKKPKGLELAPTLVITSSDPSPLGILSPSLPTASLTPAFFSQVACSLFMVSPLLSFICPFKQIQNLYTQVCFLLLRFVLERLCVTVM
To be noted: protein: recombinant; tags: N-terminal GST; dsDNA, one strand shown. In short, it runs like this:
as §1

Test [7] concerns the target T4, ETV2 (Homo sapiens, UniProt O00321 1-342).
T4 sequence: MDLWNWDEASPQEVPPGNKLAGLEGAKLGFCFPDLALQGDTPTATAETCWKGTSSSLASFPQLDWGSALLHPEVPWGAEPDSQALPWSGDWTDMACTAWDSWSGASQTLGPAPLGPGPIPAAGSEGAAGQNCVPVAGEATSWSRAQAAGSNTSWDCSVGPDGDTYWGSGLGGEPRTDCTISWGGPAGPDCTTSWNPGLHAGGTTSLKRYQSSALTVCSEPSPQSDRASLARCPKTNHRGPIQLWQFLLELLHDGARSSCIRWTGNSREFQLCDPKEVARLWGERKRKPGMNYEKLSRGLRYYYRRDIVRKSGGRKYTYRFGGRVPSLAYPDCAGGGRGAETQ
Conditions: protein: recombinant; tags: N-terminal GST; dsDNA, one strand shown. In short, it runs like this: as §1

The target in test [8] is T5, ELF3 (Homo sapiens, UniProt P78545 1-371).
T5 sequence: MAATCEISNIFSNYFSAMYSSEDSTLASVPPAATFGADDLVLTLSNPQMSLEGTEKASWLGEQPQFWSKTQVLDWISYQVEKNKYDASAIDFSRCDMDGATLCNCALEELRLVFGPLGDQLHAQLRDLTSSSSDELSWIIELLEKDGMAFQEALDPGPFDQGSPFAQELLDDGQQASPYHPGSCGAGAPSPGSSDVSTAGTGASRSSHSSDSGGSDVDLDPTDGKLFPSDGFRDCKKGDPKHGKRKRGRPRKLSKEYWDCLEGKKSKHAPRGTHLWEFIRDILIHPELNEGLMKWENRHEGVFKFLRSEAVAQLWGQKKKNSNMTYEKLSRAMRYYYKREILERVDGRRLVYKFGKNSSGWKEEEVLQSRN
Conditions: protein: recombinant; tags: N-terminal GST; dsDNA, one strand shown. In short, it runs like this:
as §1

Test [9] deals with CRX (Homo sapiens, UniProt O43186 1-299). Conditions: protein: recombinant; tags: N-terminal GST; dsDNA, one strand shown. In outline:
as §1

Test [10] addresses ETV1 (Homo sapiens, UniProt P50549 1-477). To be noted: protein: recombinant; tags: N-terminal GST; dsDNA, one strand shown. In outline:
as §1

Test [11] deals with T6, ERF (Homo sapiens, UniProt P50548 1-548).
T6 sequence: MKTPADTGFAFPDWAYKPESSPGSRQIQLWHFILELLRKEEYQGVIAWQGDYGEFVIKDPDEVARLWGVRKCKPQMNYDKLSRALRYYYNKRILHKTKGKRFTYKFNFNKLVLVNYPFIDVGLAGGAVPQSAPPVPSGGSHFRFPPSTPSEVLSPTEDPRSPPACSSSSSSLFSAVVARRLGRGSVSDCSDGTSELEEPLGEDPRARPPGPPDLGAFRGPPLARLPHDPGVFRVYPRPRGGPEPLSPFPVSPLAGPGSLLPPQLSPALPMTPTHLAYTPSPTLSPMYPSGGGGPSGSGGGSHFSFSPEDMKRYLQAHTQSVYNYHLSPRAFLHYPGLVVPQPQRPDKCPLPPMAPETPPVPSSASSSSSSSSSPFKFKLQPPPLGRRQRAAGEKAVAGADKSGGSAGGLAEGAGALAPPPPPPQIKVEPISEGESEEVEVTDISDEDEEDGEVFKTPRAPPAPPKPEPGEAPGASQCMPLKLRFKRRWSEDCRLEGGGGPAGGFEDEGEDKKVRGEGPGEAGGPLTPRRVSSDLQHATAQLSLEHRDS
To be noted: protein: recombinant; tags: N-terminal GST; dsDNA, one strand shown. In short, it runs like this:
as §1

The target in test [12] is T7, ETV3L (Homo sapiens, UniProt Q6ZN32 1-361).
T7 sequence: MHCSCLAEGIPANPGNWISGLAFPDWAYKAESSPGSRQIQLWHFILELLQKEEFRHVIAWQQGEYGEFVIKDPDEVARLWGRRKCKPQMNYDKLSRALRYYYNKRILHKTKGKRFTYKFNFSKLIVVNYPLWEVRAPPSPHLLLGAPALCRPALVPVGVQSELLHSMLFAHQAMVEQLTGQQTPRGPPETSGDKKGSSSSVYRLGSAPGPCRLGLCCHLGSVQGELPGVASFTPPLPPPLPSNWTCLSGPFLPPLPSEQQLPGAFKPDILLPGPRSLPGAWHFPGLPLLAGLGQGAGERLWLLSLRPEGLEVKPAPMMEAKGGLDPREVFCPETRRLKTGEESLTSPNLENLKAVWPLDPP
Conditions: protein: recombinant; tags: N-terminal GST; dsDNA, one strand shown. In short, it runs like this:
as §1

The target of test [13] is T8, ETS2 (Homo sapiens, UniProt P15036 1-469).
T8 sequence: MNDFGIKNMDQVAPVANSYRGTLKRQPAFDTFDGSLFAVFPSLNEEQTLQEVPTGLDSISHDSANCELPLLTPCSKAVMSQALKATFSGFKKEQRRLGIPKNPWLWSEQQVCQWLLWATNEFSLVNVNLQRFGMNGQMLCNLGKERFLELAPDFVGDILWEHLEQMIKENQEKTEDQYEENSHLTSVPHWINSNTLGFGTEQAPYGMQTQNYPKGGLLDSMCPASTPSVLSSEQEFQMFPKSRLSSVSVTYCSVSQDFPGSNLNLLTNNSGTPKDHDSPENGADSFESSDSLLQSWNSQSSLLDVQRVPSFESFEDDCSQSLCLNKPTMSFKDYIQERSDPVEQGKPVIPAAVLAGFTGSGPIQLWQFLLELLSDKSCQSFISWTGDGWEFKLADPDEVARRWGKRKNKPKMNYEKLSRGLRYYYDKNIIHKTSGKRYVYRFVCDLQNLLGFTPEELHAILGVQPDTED
Conditions: protein: recombinant; tags: N-terminal GST; dsDNA, one strand shown. In outline:
as §1

The target in test [14] is T9, SPDEF (Homo sapiens, UniProt O95238 1-335).
T9 sequence: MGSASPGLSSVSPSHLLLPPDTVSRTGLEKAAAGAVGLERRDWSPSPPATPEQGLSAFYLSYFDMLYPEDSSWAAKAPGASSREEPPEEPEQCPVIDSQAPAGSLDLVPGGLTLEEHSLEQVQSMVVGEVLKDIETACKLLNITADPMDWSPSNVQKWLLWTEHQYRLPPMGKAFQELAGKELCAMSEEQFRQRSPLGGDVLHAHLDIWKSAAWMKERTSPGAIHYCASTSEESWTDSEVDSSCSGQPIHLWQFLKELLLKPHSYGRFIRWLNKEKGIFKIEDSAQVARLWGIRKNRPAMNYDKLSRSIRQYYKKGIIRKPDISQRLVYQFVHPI
Conditions: protein: recombinant; tags: N-terminal GST; dsDNA, one strand shown. In short, it runs like this: as §1

The target of test [15] is T10, ETV7 (Homo sapiens, UniProt Q9Y603 1-341).
T10 sequence: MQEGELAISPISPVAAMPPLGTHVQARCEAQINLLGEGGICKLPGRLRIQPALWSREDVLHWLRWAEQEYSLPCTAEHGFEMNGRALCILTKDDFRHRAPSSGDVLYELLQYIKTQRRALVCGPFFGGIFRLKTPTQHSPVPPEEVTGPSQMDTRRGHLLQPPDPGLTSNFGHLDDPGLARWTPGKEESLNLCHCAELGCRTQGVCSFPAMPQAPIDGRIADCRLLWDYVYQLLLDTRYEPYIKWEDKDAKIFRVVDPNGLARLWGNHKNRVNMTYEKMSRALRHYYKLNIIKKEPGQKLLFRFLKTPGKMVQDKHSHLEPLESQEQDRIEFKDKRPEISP
To be noted: protein: recombinant; tags: N-terminal GST; dsDNA, one strand shown. In short, it runs like this:
as §1

The target in test [16] is T11, ELF5 (Homo sapiens, UniProt Q9UKW6-2 1-255).
T11 sequence: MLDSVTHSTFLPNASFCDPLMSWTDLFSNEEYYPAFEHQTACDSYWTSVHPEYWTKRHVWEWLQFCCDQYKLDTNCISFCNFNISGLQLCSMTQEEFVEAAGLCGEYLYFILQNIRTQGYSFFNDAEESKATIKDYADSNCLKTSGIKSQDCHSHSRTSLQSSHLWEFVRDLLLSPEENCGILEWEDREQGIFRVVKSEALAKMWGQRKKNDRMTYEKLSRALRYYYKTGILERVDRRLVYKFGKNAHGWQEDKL
To be noted: protein: recombinant; tags: N-terminal GST; dsDNA, one strand shown. In outline: as §1

The target in test [17] is T12, ETV3 (Homo sapiens, UniProt P41162-2 1-143).
T12 sequence: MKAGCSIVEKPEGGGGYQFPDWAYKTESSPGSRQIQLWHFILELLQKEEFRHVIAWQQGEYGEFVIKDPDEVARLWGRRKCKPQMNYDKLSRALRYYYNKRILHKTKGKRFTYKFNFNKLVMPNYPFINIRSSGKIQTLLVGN
Conditions: protein: recombinant; tags: N-terminal GST; dsDNA, one strand shown. In outline:
as §1

Test [18] concerns the target ETV6 (Homo sapiens, UniProt P41212 1-452). Conditions: protein: recombinant; tags: N-terminal GST; dsDNA, one strand shown. In outline: as §1

Sequence of ETV6 (P41212 whole entry): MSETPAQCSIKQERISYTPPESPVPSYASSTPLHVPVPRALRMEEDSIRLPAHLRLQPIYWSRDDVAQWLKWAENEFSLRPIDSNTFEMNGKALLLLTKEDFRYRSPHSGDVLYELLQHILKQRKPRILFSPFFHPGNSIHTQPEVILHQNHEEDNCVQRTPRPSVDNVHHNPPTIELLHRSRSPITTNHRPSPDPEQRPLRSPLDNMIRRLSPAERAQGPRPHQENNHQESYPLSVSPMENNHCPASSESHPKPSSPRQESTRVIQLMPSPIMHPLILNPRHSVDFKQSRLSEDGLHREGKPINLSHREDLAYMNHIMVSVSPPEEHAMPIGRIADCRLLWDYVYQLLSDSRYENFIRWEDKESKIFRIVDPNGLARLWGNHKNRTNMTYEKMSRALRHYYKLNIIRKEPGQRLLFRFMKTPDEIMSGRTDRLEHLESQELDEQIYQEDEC
Sequence of ETV1 (P50549 whole entry): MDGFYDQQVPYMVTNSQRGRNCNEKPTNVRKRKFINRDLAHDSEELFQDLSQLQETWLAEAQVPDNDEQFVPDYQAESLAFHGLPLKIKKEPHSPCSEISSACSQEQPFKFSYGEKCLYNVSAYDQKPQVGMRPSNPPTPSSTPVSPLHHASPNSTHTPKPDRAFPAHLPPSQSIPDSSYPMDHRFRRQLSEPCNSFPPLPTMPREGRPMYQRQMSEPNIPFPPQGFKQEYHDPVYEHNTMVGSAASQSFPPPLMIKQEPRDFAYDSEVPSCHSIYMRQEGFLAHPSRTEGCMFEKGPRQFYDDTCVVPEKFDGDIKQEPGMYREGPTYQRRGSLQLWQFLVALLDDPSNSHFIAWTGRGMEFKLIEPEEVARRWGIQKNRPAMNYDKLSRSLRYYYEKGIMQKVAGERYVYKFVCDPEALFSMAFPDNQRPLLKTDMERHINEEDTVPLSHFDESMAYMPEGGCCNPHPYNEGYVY
Sequence of HSF1 (Q00613 whole entry): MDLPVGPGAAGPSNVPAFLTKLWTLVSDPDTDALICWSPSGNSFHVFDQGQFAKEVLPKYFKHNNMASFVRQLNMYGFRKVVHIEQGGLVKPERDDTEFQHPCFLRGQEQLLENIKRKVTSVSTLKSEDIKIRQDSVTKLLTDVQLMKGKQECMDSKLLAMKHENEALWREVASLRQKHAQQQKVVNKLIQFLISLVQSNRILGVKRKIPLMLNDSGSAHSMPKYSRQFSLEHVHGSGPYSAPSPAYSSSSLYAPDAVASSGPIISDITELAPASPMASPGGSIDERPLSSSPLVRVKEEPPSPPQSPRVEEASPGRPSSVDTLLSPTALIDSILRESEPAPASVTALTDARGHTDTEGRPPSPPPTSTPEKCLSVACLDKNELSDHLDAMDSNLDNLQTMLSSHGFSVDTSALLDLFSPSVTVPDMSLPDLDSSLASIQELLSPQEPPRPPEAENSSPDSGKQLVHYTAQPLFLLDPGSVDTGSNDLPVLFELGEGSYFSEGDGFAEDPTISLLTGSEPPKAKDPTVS
Sequence of ETV5 (P41161 whole entry): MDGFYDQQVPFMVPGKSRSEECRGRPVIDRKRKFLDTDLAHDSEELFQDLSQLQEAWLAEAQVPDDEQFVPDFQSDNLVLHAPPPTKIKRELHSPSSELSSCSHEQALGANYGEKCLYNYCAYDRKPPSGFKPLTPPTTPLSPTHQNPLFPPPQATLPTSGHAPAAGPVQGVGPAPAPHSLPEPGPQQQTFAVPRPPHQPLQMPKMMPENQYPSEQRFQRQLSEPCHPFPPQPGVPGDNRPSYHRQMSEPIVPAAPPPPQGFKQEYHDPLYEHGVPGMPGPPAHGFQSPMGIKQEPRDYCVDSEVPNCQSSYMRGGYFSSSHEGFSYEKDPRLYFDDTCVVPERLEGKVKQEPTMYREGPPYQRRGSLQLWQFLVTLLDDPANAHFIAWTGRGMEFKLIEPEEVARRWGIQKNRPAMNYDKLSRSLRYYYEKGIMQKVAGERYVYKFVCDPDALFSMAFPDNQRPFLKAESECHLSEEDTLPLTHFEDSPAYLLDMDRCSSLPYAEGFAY
Sequence of ELF4 (Q99607 whole entry): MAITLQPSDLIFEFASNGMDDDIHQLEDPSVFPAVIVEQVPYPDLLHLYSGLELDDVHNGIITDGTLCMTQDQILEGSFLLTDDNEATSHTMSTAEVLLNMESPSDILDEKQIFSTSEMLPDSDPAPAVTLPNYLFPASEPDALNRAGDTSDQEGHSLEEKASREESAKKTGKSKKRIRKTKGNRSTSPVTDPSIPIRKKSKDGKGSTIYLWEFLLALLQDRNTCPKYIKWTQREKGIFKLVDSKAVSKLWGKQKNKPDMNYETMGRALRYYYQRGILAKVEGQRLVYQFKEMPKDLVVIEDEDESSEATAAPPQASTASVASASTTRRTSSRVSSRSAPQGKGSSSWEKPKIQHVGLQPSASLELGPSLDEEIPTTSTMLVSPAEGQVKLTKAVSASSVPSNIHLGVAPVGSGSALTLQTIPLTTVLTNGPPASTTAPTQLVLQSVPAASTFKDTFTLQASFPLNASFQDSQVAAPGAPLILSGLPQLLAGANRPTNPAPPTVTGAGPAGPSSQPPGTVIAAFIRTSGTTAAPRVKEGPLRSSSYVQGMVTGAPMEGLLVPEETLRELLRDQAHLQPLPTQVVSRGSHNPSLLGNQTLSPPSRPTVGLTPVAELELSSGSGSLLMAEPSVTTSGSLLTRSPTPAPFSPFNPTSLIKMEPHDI
Sequence of CRX (O43186 whole entry): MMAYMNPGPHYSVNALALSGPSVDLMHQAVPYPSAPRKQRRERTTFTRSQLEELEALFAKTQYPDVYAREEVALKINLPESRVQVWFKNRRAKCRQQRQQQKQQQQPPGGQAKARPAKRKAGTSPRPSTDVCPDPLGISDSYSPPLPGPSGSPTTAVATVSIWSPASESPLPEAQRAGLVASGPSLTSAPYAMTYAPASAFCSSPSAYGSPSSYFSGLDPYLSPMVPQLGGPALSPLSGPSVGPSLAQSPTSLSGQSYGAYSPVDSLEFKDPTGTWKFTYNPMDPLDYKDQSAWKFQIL

For ATATAA, the binding signal was 1.15 fold enrichment (6-mer frequency, TF over GST control) in [1]; 1.15 fold enrichment (6-mer frequency, TF over GST control) in [2]; 1.34 fold enrichment (6-mer frequency, TF over GST control) in test [3]; 1.1 fold enrichment (6-mer frequency, TF over GST control) in test [4]; 1.18 fold enrichment (6-mer frequency, TF over GST control) in test [5]; 1.29 fold enrichment (6-mer frequency, TF over GST control) in test [6]. Besides, the binding signal in test [7] was 1.24 fold enrichment (6-mer frequency, TF over GST control); in [8] it was 1.28 fold enrichment (6-mer frequency, TF over GST control); in test [9] it was 1.68 fold enrichment (6-mer frequency, TF over GST control); in [10], 1.16 fold enrichment (6-mer frequency, TF over GST control); in test [11], 1.16 fold enrichment (6-mer frequency, TF over GST control); in test [12] it was 1.23 fold enrichment (6-mer frequency, TF over GST control). The binding signal is 1.2 fold enrichment (6-mer frequency, TF over GST control) in test [13]; 1.19 fold enrichment (6-mer frequency, TF over GST control) in test [14]; 1.16 fold enrichment (6-mer frequency, TF over GST control) in test [15]; 1.16 fold enrichment (6-mer frequency, TF over GST control) in [16]; 1.27 fold enrichment (6-mer frequency, TF over GST control) in test [17]; 1.25 fold enrichment (6-mer frequency, TF over GST control) in test [18].
